# Test results as given in PubChem BioAssay (EPA / NIEHS).
# Results filed as inconclusive are left out. Activity calls are given as the source filed them. Rule for the calls, unless noted: active = hit-call score of the fitted dose curve at least 0.9, where 1 is the maximum; inactive = score below 0.9.
# Experiments:
# [1] = read-out: Monokine induced gamma interferon (MIG), CXCL9 (gene 4283); assay: BSK_SAg_MIG: BioMAP Diversity Plus: SAg Assay for Monokine induced gamma interferon (MIG) Biomarker Activity (AID 2283092); settings: primary human HUVEC with PBMC; actives raise or lower the signal
# Procedure, shortened: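 Values reflect bidirectional fitting of ELISA-measured MIG against DMSO vehicle, taken 24 h after dosing of a co-culture of human umbilical vein endothelial cells and peripheral blood mononuclear cells.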
# [2] = BSK_SAg_PBMCCytotoxicity: PBMC Cytotoxicity Assessment in the BioMAP Diversity Plus: SAg Assay (AID 2283093); settings: primary human HUVEC with PBMC;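 note: PBMC viability measured as Alamar Blue reduction fluorescence at 546/580 nm; fitted both ways against DMSO so a hit may be loss or gain of signal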;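 for AC50: PBMC superantigen activated with SEB plus TSST-1 one hour after compound addition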
# Procedure, shortened: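 Alamar Blue reduction (6 h, ex/em 546/580 nm) read after 90 h culture of PBMC pre-dosed 1 h then stimulated with SEB plus TSST-1, 20 ng/mL each. Gain or loss of signal fitted relative to DMSO.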
# [3] = read-out: Interleukin-8 (IL8), CXCL8 (gene 3576); assay: BSK_SAg_IL8: BioMAP Diversity Plus: SAg Assay for Interleukin-8 (IL8) Biomarker Activity (AID 2283094); settings: primary human HUVEC with PBMC; actives raise or lower the signal
# Procedure, shortened: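 Primary human endothelial cells with PBMC, exposed 24 h; IL-8 determined by ELISA, analysed bidirectionally relative to DMSO.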
# [4] = BSK_SAg_Proliferation: Cell Proliferation Assessment in the BioMAP Diversity Plus: SAg Assay (AID 2283095); settings: primary human HUVEC with PBMC;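 note: relative cell number as total protein by SRB absorbance in sub-confluent culture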
# Procedure, shortened: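 A human primary co-culture of umbilical vein endothelium and blood mononuclear cells receives compound; relative cell number is quantified at 96 h by SRB staining and 560 nm absorbance, with DMSO-referenced bidirectional curve fitting.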
# [5] = BSK_SAg_SRB: Viability Assessment in the BioMAP Diversity Plus: SAg Assay (AID 2283096); settings: primary human HUVEC with PBMC;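 note: cells read one day after compound addition; hits may be either gain or loss of signal compared with DMSO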
# Procedure, shortened: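 SRB absorbance at 560 nm served as the viability read-out. Cells (HUVEC plus peripheral blood mononuclear cells) were TCA-fixed and stained 24 h post-dosing; activity fitted in both directions against DMSO controls.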
# [6] = target: human CYP2B6, CYP2B6 (gene 1555) (UniProt P20813); assay: NVS_ADME_hCYP2B6: NovaScreen (NVS) CYP450-related Enzyme Activity (ADME) Assay for human CYP2B6 (AID 2283101; active = hit-call score of the fitted dose curve at least 0.9, where 1 is the maximum)
# Procedure, shortened: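 Compounds were first screened in duplicate at 10 uM against recombinant enzyme, with the fluorescent product measured after 1 hour. Active compounds were retested over a concentration series. Loss of fluorescence versus acetonitrile control was scored as reduced enzyme activity.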
# [7] = target: human CYP1A2, CYP1A2 (gene 1544) (UniProt P05177); assay: NVS_ADME_hCYP1A2: NovaScreen (NVS) CYP450-related Enzyme Activity (ADME) Assay for human CYP1A2 (AID 2283102; active = hit-call score of the fitted dose curve at least 0.9, where 1 is the maximum;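 for AC50: potency for inhibition since loss of fluorescence marks reduced CYP1A2 activity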)
# Procedure, shortened: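 Cell-free recombinant human CYP1A2 expressed in insect cells, with fluorogenic substrate; fluorescence intensity read 0.5 h after dosing. Loss of signal relative to acetonitrile baseline scored. Primary screen in duplicate at 10 uM; actives retested in concentration series.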
# [8] = target: human CYP19A1, CYP19A1 (gene 1588) (UniProt P11511); assay: NVS_ADME_hCYP19A1: NovaScreen (NVS) CYP450-related Enzyme Activity (ADME) Assay for human CYP19A1 (AID 2283098; active = hit-call score of the fitted dose curve at least 0.9, where 1 is the maximum)
# Procedure, shortened: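 Primary testing was in duplicate at a single 10 uM concentration, with actives followed up in concentration-response series. Fluorescence read-out of recombinant enzyme activity at 0.5 h, cell-free. Acetonitrile was the negative-control baseline.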
# [9] = target: human CYP1A1, CYP1A1 (gene 1543) (UniProt P04798); assay: NVS_ADME_hCYP1A1: NovaScreen (NVS) CYP450-related Enzyme Activity (ADME) Assay for human CYP1A1 (AID 2283100; active = hit-call score of the fitted dose curve at least 0.9, where 1 is the maximum)
# Procedure: NVS_ADME_hCYP1A1 is a biochemical, single-readout assay that uses extracted gene-proteins in a cell-free assay. Measurements were taken 1 hour after chemical dosing in a 96-well plate.NVS_ADME_hCYP1A1 is one of one assay component(s) measured or calculated from the NVS_ADME_hCYP1A1 assay. It is designed to make measurements of enzyme activity, a form of enzyme reporter, as detected with fluorescence intensity signals by Fluorescence technology.Data from the assay component NVS_ADME_hCYP1A1 was analyzed into 1 assay endpoint. This assay endpoint, NVS_ADME_hCYP1A1, was analyzed in the positive analysis fitting direction relative to Acetonitrile as the negative control and baseline of activity. Using a type of enzyme reporter, loss-of-signal activity can be used to understand changes in the enzymatic activity as they relate to the gene CYP1A1. Furthermore, this assay endpoint can be referred to as a primary readout, because this assay has produced multiple assay endpoints where this one serves a enzymatic activity function. To generalize the intended target to other relatable targets, this assay endpoint is annotated to the cyp intended target family, where the subfamily is xenobiotic metabolism.
# Binding assays used specific radioligands (tritiated, iodinated) with non-radioactive competitive displacement ligands in agonist or antagonist protocols (as indicated) and various reference compounds and inhibitors to titrate specific binding to receptors and transporters. Most enzyme assays (CYPs, kinases, phosphatases, proteases, HDACs) used recombinant protein and specific substrates (fluorescence mostly, some colorimetric and radioactive) and inhibitors, followed by a biochemical separation of substrate and product. All assays for the biochemical HTS were initially run in duplicate at a single concentration (10 uM for CYP450 assays and 25 uM for all others). Assay-chemical combinations meeting a pre-defined threshold (e.g., 30% inhibition and other criteria defined below) were then run in singleton concentration-response format with maximum concentration of 20 uM for CYPs and 50 uM for all others. Each assay was run with positive and negative controls, and concurrent controls on every plate. The follow-up (secondary) screen tested active chemical-pairs in concentration series, as well as a few additional assays not tested in the primary screen, some selected negative inactives, and several cases re-run in the concentration series for confirmatory purposes.
# [10] = target: human CYP2A6, CYP2A6 (gene 1548) (UniProt P11509); assay: NVS_ADME_hCYP2A6: NovaScreen (NVS) CYP450-related Enzyme Activity (ADME) Assay for human CYP2A6 (AID 2283099; active = hit-call score of the fitted dose curve at least 0.9, where 1 is the maximum)
# Procedure, shortened: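 Cell-free fluorescence readout of recombinant human CYP2A6 expressed in insect cells, read 0.5 h after dosing; loss of signal versus acetonitrile negative control. Primary screen in duplicate at 10 uM; actives re-run in concentration-response up to 20 uM.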
# Sequence of human CYP1A2, CYP1A2 (gene 1544) (P05177 whole entry, looked up): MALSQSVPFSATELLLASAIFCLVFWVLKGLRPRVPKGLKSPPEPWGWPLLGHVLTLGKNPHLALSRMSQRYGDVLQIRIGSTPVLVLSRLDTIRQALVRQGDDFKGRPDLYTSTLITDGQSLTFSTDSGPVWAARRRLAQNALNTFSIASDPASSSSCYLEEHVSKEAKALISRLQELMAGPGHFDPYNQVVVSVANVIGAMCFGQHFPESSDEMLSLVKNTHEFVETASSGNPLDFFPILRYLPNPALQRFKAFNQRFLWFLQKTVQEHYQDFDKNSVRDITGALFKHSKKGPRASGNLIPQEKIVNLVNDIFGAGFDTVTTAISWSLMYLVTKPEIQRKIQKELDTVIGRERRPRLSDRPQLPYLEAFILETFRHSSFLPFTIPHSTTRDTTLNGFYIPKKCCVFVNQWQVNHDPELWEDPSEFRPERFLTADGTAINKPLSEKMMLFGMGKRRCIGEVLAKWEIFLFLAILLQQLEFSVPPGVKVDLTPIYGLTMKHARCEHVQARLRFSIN
# Sequence of human CYP19A1, CYP19A1 (gene 1588) (P11511 whole entry, looked up): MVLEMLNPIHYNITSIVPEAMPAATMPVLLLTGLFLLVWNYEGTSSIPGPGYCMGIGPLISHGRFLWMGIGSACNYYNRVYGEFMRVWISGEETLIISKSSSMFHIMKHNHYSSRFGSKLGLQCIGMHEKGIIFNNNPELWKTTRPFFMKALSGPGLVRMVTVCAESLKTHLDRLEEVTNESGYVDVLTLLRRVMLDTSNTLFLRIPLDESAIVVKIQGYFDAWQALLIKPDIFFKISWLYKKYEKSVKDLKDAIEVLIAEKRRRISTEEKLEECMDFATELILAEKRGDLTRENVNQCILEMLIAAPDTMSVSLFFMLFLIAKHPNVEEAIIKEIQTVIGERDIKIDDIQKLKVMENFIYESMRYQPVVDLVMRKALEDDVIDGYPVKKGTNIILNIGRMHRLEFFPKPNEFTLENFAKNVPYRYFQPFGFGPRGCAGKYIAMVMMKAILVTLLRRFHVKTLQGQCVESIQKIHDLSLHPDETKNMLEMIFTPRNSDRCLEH
# Sequence of human CYP1A1, CYP1A1 (gene 1543) (P04798 whole entry, looked up): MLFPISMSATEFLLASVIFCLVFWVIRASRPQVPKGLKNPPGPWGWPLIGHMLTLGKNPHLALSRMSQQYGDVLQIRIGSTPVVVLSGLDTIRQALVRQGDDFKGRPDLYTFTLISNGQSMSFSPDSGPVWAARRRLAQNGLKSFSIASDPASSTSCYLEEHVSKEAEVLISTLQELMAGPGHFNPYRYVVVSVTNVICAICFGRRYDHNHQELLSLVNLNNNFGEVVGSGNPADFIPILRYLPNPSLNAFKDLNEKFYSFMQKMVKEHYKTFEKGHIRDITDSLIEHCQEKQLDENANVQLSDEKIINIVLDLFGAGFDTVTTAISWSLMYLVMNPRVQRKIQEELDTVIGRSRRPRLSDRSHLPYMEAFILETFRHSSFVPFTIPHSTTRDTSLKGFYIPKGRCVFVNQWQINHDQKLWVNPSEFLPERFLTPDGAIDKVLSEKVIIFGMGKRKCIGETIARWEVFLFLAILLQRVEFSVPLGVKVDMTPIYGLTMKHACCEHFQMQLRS
# Sequence of human CYP2B6, CYP2B6 (gene 1555) (P20813 whole entry, looked up): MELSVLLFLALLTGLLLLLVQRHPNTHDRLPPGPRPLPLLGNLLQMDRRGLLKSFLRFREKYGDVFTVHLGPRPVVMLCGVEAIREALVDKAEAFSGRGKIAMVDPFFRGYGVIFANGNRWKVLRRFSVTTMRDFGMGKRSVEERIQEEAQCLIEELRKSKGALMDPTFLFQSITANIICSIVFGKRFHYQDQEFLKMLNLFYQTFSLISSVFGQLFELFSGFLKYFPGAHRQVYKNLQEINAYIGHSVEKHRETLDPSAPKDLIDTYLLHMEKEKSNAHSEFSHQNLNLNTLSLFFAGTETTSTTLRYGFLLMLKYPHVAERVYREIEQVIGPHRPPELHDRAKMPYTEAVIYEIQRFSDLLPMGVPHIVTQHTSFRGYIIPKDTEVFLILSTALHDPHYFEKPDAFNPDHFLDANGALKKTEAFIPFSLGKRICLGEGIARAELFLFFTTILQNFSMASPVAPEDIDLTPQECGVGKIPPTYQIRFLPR
# Sequence of human CYP2A6, CYP2A6 (gene 1548) (P11509 whole entry, looked up): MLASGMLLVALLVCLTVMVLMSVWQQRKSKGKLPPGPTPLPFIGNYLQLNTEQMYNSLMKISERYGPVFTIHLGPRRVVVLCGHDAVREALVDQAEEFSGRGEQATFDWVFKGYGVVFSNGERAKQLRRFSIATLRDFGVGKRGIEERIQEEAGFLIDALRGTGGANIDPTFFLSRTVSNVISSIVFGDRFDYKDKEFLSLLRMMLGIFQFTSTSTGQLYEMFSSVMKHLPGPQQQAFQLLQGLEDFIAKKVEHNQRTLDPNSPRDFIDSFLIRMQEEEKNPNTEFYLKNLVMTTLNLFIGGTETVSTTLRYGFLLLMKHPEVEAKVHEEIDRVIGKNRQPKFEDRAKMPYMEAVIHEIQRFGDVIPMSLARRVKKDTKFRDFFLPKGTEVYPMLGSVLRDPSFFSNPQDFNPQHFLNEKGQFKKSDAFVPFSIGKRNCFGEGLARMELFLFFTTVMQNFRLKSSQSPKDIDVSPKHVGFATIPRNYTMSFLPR
smiles,measurement,setting,value
O=C1CCCCC1,outcome,[1],inactive
same,outcome,[2],inactive
same,outcome,[3],inactive
same,outcome,[4],inactive
O=C(NS(=O)(=O)/C=C/c1cccs1)c1ccc(F)cc1Br,outcome,[1],inactive
same,outcome,[2],inactive
same,outcome,[3],inactive
same,AC50,[4],3.54 µM (active)
Cn1cnc2c1c(=O)[nH]c(=O)n2C,outcome,[1],inactive
same,outcome,[2],inactive
same,outcome,[3],inactive
Nc1nc(=S)c2[nH]cnc2[nH]1,outcome,[1],inactive
same,outcome,[2],inactive
same,outcome,[3],inactive
CCCCCCCCCCCCCCCCO,outcome,[1],inactive
same,outcome,[2],inactive
same,outcome,[3],inactive
CC(=O)[C@@]1(O)CC[C@H]2[C@@H]3CCC4=CC(=O)CC[C@]4(C)[C@H]3CC[C@@]21C,outcome,[1],inactive
same,outcome,[2],inactive
same,outcome,[3],inactive
same,outcome,[4],inactive
Cc1cn([C@H]2C=C[C@@H](CO)O2)c(=O)[nH]c1=O,outcome,[1],inactive
same,outcome,[2],inactive
same,outcome,[3],inactive
same,outcome,[4],inactive
CC(=O)CC(c1ccccc1)c1c(O)c2ccccc2oc1=O (centres undefined),outcome,[1],inactive
same,outcome,[2],inactive
same,outcome,[3],inactive
same,outcome,[4],inactive
O=Cc1ccccc1C=O,outcome,[1],inactive
same,outcome,[2],inactive
same,outcome,[3],inactive
CC1=C(C)S(=O)(=O)CCS1(=O)=O,outcome,[1],inactive
same,outcome,[2],inactive
same,outcome,[3],inactive
same,outcome,[4],inactive
C/C=C/c1ccc(OC)cc1,outcome,[1],inactive
same,outcome,[2],inactive
same,outcome,[3],inactive
CC(=O)O[C@]1(C(C)=O)CC[C@H]2[C@@H]3C=C(Cl)C4=CC(=O)[C@@H]5C[C@@H]5[C@]4(C)[C@H]3CC[C@@]21C,outcome,[1],inactive
same,outcome,[2],inactive
same,outcome,[3],inactive
same,outcome,[4],inactive
CCCCCCCC(=O)OC,outcome,[1],inactive
same,outcome,[2],inactive
same,outcome,[3],inactive
same,outcome,[4],inactive
NC(=Nc1ccccc1)Nc1ccccc1,outcome,[1],inactive
same,outcome,[2],inactive
same,outcome,[3],inactive
CSc1ccc(Oc2ccc(S(N)(=O)=O)cc2CN(C)C)cc1C,outcome,[1],inactive
same,outcome,[2],inactive
same,outcome,[3],inactive
CC(COCC(C)OC(=O)c1ccccc1)OC(=O)c1ccccc1 (centres undefined),outcome,[1],inactive
same,outcome,[2],inactive
same,outcome,[3],inactive
same,outcome,[4],inactive
same,outcome,[5],inactive
same,outcome,[6],inactive
same,AC50,[7],8.75 µM (active)
Oc1ccc(O)cc1,outcome,[1],inactive
same,AC50,[2],12.8 µM (active)
same,outcome,[3],inactive
same,AC50,[4],7.06 µM (active)
same,outcome,[5],inactive
CCc1cc(C2=C(C(=O)O)N(c3ccccc3C(F)(F)F)S(=O)(=O)c3ccccc32)cc2c1OCO2,outcome,[1],inactive
same,outcome,[2],inactive
same,outcome,[3],inactive
same,AC50,[4],15.3 µM (active)
same,outcome,[5],inactive
Cc1cc(Cc2ccc(N)c(C)c2)ccc1N,outcome,[1],inactive
same,outcome,[2],inactive
same,outcome,[3],inactive
same,outcome,[4],inactive
same,outcome,[7],inactive
CC(=O)S[C@H](C(=O)N[C@H]1Cc2ccccc2[C@H]2CCC[C@@H](C(=O)O)N2C1=O)C(C)C,outcome,[1],inactive
same,outcome,[2],inactive
same,outcome,[3],inactive
same,AC50,[4],7.81 µM (active)
same,outcome,[5],inactive
O=C(N[C@@H](c1ccccc1)[C@@H]1CCCCN1)c1cccc(C(F)(F)F)c1Cl,outcome,[1],inactive
same,AC50,[2],20 µM (active)
same,AC50,[3],14.3 µM (active)
same,AC50,[4],14.4 µM (active)
same,AC50,[5],26.5 µM (active)
same,outcome,[8],inactive
C/C=C/C=C/C(=O)O,outcome,[1],inactive
same,outcome,[2],inactive
same,outcome,[3],inactive
same,outcome,[4],inactive
same,outcome,[5],inactive
same,outcome,[8],inactive
CC(=O)OC1CC(C)OC(C)O1 (centres undefined),outcome,[1],inactive
same,outcome,[2],inactive
same,outcome,[3],inactive
same,AC50,[4],13.5 µM (active)
same,outcome,[9],inactive
CC1(C)C(=O)NC(=O)N1CO,outcome,[1],inactive
same,outcome,[2],inactive
same,outcome,[3],inactive
same,outcome,[4],inactive
same,outcome,[5],inactive
same,outcome,[10],inactive
O=[Si]=O,outcome,[1],inactive
same,outcome,[2],inactive
same,outcome,[3],inactive
same,outcome,[4],inactive
same,outcome,[5],inactive
CC(C)(C)c1ccccc1,outcome,[1],inactive
same,outcome,[2],inactive
same,outcome,[3],inactive
same,outcome,[4],inactive
same,outcome,[5],inactive
CCN(CC)CCOc1ccc(C(=C(Cl)c2ccccc2)c2ccccc2)cc1,AC50,[1],13.8 µM (active)
same,AC50,[2],6.29 µM (active)
same,AC50,[3],7.87 µM (active)
same,AC50,[4],3.54 µM (active)
same,AC50,[6],11.3 µM (active)
CS(=O)(=O)c1ccc([C@@H](C[C@H]2CCC(=O)C2)C(=O)Nc2cnccn2)cc1Cl,outcome,[1],inactive
same,outcome,[2],inactive
same,outcome,[3],inactive
same,outcome,[4],inactive
same,outcome,[5],inactive
CC(C)OC(=O)C(C)(C)Oc1ccc(C(=O)c2ccc(Cl)cc2)cc1,outcome,[1],inactive
same,outcome,[2],inactive
same,AC50,[3],29.1 µM (active)
same,AC50,[4],29.5 µM (active)
same,AC50,[5],28.9 µM (active)
CC(C)(O)c1ccc(CNC(=O)c2cccnc2Oc2ccc(F)cc2)cc1,outcome,[1],inactive
same,outcome,[2],inactive
same,outcome,[3],inactive
same,outcome,[4],inactive
same,outcome,[5],inactive
same,outcome,[9],inactive
COc1ccc(OC(F)(F)F)cc1CN[C@H]1CCCN[C@H]1c1ccccc1,outcome,[1],inactive
same,AC50,[2],26.6 µM (active)
same,AC50,[3],12.4 µM (active)
same,AC50,[4],32.6 µM (active)
same,AC50,[5],31.1 µM (active)
O=C(O)CN(CC(=O)O)CC(=O)O,outcome,[1],inactive
same,outcome,[2],inactive
same,outcome,[3],inactive
same,AC50,[4],29.1 µM (active)
same,outcome,[7],inactive
O=C1O[C@H]([C@H](O)CO)C(O)=C1O,outcome,[1],inactive
same,outcome,[2],inactive
same,outcome,[3],inactive
same,AC50,[4],12 µM (active)
same,outcome,[5],inactive
OCC(CO)n1cnc(-c2ccc(F)cc2)c1-c1ccnc(Oc2ccccc2)n1,outcome,[1],inactive
same,AC50,[2],2.47 µM (active)
same,AC50,[3],0.24 µM (active)
same,AC50,[4],18.1 µM (active)
same,outcome,[5],inactive
NCCOCCOCCN,outcome,[1],inactive
same,outcome,[2],inactive
same,outcome,[3],inactive
same,outcome,[4],inactive
same,outcome,[5],inactive
N[C@@H](Cc1c[nH]c2ccccc12)C(=O)O,outcome,[1],inactive
same,outcome,[2],inactive
same,outcome,[3],inactive
same,outcome,[4],inactive
same,outcome,[5],inactive
Cc1cc(SC2=C(O)C[C@@](CCc3ccc(N)cc3)(C(C)C)OC2=O)c(C(C)(C)C)cc1CO,outcome,[1],inactive
same,outcome,[2],inactive
same,outcome,[3],inactive
same,outcome,[4],inactive
same,outcome,[8],inactive
